Assay results published in PubChem BioAssay (NCI).
This is part of a sample that, as a whole, favours compounds with a hit. Of some 83,000 tested, about 20% had one in any assay.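 The test compound was applied at a single concentration to cells in 96-well plates for 48 hours, and percent growth was recorded.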 A number with no mark means an inactive call. Active and inactive are the calls of the source. How the source made its calls: active means growth percent below 10; inactive means the rest.

system: HL-60(TB) leukemia; assay: NCI-60 one-dose screen, 48 h (100 = growth as untreated, 0 = no growth, -100 = all killed); conditions: 10 µM unless noted

Point of comparison: `O=C(Nc1ccc(Oc2ccc(F)cc2)c(Cl)c1)c1cnccn1`, growth 21.4%. Against it:
- COc1cccc(-c2nn(C(C)(C)C)cc2-c2ccnc(NCCCNS(=O)(=O)c3cccc4ccccc34)c2)c1 — higher, 104%
- O=C1c2ccccc2C(=O)c2c1c(C(=O)NCc1ccccc1)c1ccccn21 — higher, 88.7%
- NC(=S)Nc1cccc(O)c1 — higher, 98.6%
- Cc1c2c(c(C)c3c1oc1cc(O)ccc13)C(=O)N(CCN1CCCCC1)C2=O — higher, 99.3%
- Nc1c(Br)cc(O)c2c1C(=O)c1ccccc1C2=O — higher, 41.9%
- O=C(O)C(/C=C/c1ccco1)=N\Nc1nc(-c2ccc(Cl)cc2)cs1 — higher, 52.2%
- Cc1ccc2nc(-c3ccc(C(=O)N/N=C/c4ccc([N+](=O)[O-])cc4)cc3)[nH]c2c1 — higher, 103%
- Cc1cccc(NC(=O)Cn2cc(CN3CCN(c4ccnc5cc(Cl)ccc45)CC3)nn2)c1 — higher, 89.1%
- Cc1ccc(C2Oc3ccccc3C3CC(c4cccs4)=NN32)cc1 (stereo not given) — higher, 97.4%
- C=CCNCCC#N — higher, 109%

`COC(=O)c1cc(-c2ccccc2)[nH]c1N/N=C/c1c(Cl)cccc1Cl` was tested, and the growth was -42.9% (active).
`N#Cc1ncc(-c2ccc(C(F)(F)F)cc2)c(NCc2cc(C(F)(F)F)cc(C(F)(F)F)c2)n1` was tested, and the growth was -0.911% (active).
With `CN1C/C=C\CCOc2cccc(c2)-c2ccnc(n2)Nc2cccc(c2)C1` the growth was -51.9% (active).
With `Cc1cccc2c(=O)c3c(sc12)c(NCCN)nc1ccccc13` the growth was -62.7% (active).
